mHTT CaM bind – inhibitors of human mutant huntingtin-calmodulin interaction. inhibition, % at 15 µM. 190,000 compounds, 3.6% hits. AlphaScreen His-mHTT/GST-CaM binding, luminescence. P42858;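 note: 0% = both proteins with DMSO and 100% = one protein alone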
Pf apPOL block – Pf-apPOL DNA polymerase inhibition | 210,000 compounds, 0.25% hits | inhibition, % at 10 µM | Recombinant Pf-apPOL, molecular beacon fluorescence, 1.5 h
Starred values were filed as active, the others as inactive; . = no result shown. The entries come from a sample that favours hits as a whole. Cut-off read from the data, not from the text of the source: active = inhibition above about 50%; inactive = the rest.

SMILES	mHTT CaM bind	Pf apPOL block
O=C(Nc1c(-c2ccc(F)cc2)nc2ccccn12)c1cccc([N+](=O)[O-])c1	0.0	-0.4
O=C(Nc1cccc(Cl)c1)c1ccc([N+](=O)[O-])cc1Cl	16.2	4.4
O=C(/C=C/c1cn(-c2ccccc2)nc1-c1cccnc1)c1ccco1	52.6*	6.1
C=CCn1c(=O)c2c(ncn2CC=C)n(-c2ccccc2Cl)c1=O	-1.8	0.4
Cc1ccc(NC(=O)Nc2ccccc2C)cc1	-5.1	-1.9
CCCC(=O)N1CCC(c2nc(C(=O)N(C)C)c(C)o2)CC1	-1.4	-2.0
CCN(CC)S(=O)(=O)c1ccc(C(=O)NC2CCCCC2)cc1	1.0	-3.2
CCOc1ccc(S(=O)(=O)NCCOC23CC4CC(CC(C4)C2)C3)cc1	-19.0	-1.6
COc1ccc(Nc2nc(NN)nc(OCC(F)(F)F)n2)cc1	92.4*	.
CCc1cc(C(=O)NC2CCCC2)nc2cc(-c3ccccn3)nn12	-14.5	-6.4
COc1ccc(OC)c(NC(=O)N2CC3CCCN3c3ccccc32)c1 (stereo unspecified)	82.6*	0.8
CC(C)N(CC(O)COC12CC3CC(CC(C3)C1)C2)C(C)C (stereo unspecified)	-5.8	-5.1
CCCc1c(C(=O)NCCO)nnn1-c1ccc(Cl)cc1	-20.8	-3.9
O=C(O)CNC(=O)c1ccccc1	-7.6	-7.6
CCn1ncc(Br)c1C(=O)Nc1cccc(C(=O)O)c1	0.0	-2.8
COc1ccc(C(=O)Nc2ccc3nn(-c4ccc(Cl)cc4)nc3c2)cc1	0.0	-3.5
COc1ccc(Cl)cc1NC(=O)c1c(NCc2cccn2C)sc2c1CCCC2	65.0*	-15.1
CN1CCCc2cc(C(CNC(=O)C(=O)Nc3ccc4c(c3)OCCO4)N(C)C)ccc21 (stereo unspecified)	36.9	-10.5
COc1ccc(C=C2Oc3cc(OCC(=O)OC(C)(C)C)ccc3C2=O)c(OC)c1	-17.9	-4.9
COc1ccc(C(=O)N2CCc3c(c(C(=O)NCc4cccc(C)c4)nn3C)C2)cc1	9.8	0.4
Cc1ccc(C(=O)Nc2c3c(nn2C(C)(C)C)CSC3)cc1	-10.0	-1.5
Cc1[nH]nc(-c2ccc(O)c(O)c2O)c1-c1ccccc1	91.2*	0.4
CC(=O)Nc1ccccc1NC(=O)Cc1ccc(Cl)cc1	-1.3	94.8*
CCSc1nnc(NC(=O)c2ccccc2F)s1	-2.5	1.0
Cc1cccn2c(=O)c3cc(C(=O)N4CCOCC4)c(=N)n(CCN4CCOCC4)c3nc12	0.0	-4.0
SMILES	mHTT CaM bind	Pf apPOL block
O=C(Nc1ccc2nsnc2c1)NC1CC1	-0.5	-3.3
OCC(CO)(CO)NCC(O)Cn1c2ccc(Cl)cc2c2cc(Cl)ccc21 (stereo unspecified)	67.9*	1.2
CC1CC(N(C(=O)c2ccccc2Cl)c2ccccc2)c2ccccc2N1 (stereo unspecified)	98.0*	-3.2
COc1ccc(CN2CCc3c([nH]c4ccccc34)C2)cc1C	35.5	-3.3
COc1ccc(N2C(=O)CSC2c2cccc([N+](=O)[O-])c2)c(OC)c1 (stereo unspecified)	2.0	-3.0
COc1cccc(CN2CCc3c(cc(C(=O)Nc4cc(C)ccc4OC)n3C)C2)c1	85.8*	-5.4
Cc1cc(N2CCN(C)CC2)nc2ccc(NC(=O)/C=C/c3ccc4c(c3)OCO4)cc12	51.0*	-3.1
O=C(Nc1cnc(N2CCCCC2)nc1)c1cc(F)cc(F)c1	2.2	-1.1
NC(=O)c1ccccc1NC(=O)c1c(F)c(F)c(F)c(F)c1F	0.8	-1.8
N#C/C(=C\c1ccc(Sc2nc3ccccc3[nH]2)o1)c1nc2ccccc2[nH]1	100.3*	-5.9
O=S1(=O)N=C(Nc2ccccc2O)c2ccccc21	0.0	-5.4
Cc1cccc(-n2nc(C)c(C(=O)N3CCOCC3)c2C)c1	0.2	-0.7
CCOc1ccccc1NC(=O)c1c(NC(=O)C(F)(F)F)sc2c1CCCCC2	7.0	4.4
CN(C)CCNC(=O)CC12CC3CC(C1)CC(c1ccccc1)(C3)C2	64.4*	-2.1
NNc1nc(N2CCOCC2)nc(N2CCOCC2)n1	-1.2	4.7
O=C(Nc1ccc(F)cc1F)N1CCC2(CC1)Nc1cc(F)ccc1-n1cccc12	49.6	1.3
COc1cc(C=C2SC(=S)N(CCCCC(C(=O)O)N3C(=O)C(=Cc4ccc(O)c(OC)c4)SC3=S)C2=O)ccc1O (stereo unspecified)	49.2	61.7*
O=C1OC(c2ccc([N+](=O)[O-])cc2)=N/C1=C\c1ccccc1F	5.0	5.9
OCCn1c(-c2ccc(Cl)cc2)csc1=Nc1ccccc1	69.0*	-2.7
COc1ccccc1N1CCN(C(=O)CN(c2cccc(Cl)c2)S(C)(=O)=O)CC1	7.9	-0.4
Fc1ccc(C2Nc3ccc(Br)cc3C3C=CCC32)cc1 (stereo unspecified)	15.0	-0.8
